Compound activity from PubChem BioAssay.
Compounds with a hit are over-represented: about 2.1% of the library has one in this group of screens.
FUS yeast rescue: FUS proteinopathy suppression in yeast. 0.24% of 390,000 active. S. cerevisiae FUS-expressing, growth rescue, OD600, 24 h. Potency, µM (top dose mostly 76.6 µM), most hits filed as activators;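 also: plate controls were DMSO vehicle for no effect and reference control for full effect; nearly all actives have a fitted effect of over 55% in size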
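Toxicity suppression screen in FUS-yeast. Cells induced with 2% galactose, starting OD 0.005, treated 24hr at 30C with compounds at multiple final concentrations; growth by OD600.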
TDP43 rescue: rescues yeast growth from TDP-43 toxicity; AID 652104; 1.8% of 410,000 active; Potency, µM (highest dose often 46.1 µM), for the others: at the top dose growth rescue (activation), hits mostly activators; TDP-43 expressing yeast growth rescue, BacTiter-Glo, 24 h; also: % of control where 0% means no effect; nearly all actives have a fitted effect of over 50% in size
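In this qHTS, compounds that restore growth of yeast expressing TDP-43 appear as activators. Cells (OD600=0.02, galactose medium, raffinose-pregrown) are incubated with compound 24 hr at 30 deg C and growth is quantified by BacTiter-Glo.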
Abeta yeast res: compounds reversing amyloid beta toxicity in yeast; Potency, µM (series often up to 46.1 µM), usual class: activators; yeast expressing A-beta42, growth rescue, OD600, 48 h; response scale: 0% DMSO, 100% iron-clioquinol control; 0.063% of 410,000 active; also: nearly all actives have a fitted effect of over 55% in size
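Growth rescue measured by 600 nm absorbance after 48 h yeast culture at 30 C with compound. Values normalized between DMSO and an equimolar ferric chloride plus clioquinol control.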
aSyn rescue: inhibitors of alpha-synuclein toxicity in yeast. AID 652106. Yeast expressing alpha-synuclein, growth rescue, BacTiter-Glo, 24 h. Potency, µM (highest dose often 46.1 µM), without a hit: top-dose growth rescue (activation), most hits filed as activators. 0.14% of 370,000 active; also: % of control where 0% means no effect; nearly all actives have a fitted effect of over 65% in size
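Rescue of yeast growth: cells expressing toxic alpha-synuclein, induced in galactose at OD600 0.02, incubated with compound 24 h at 30 C. ATP luminescence quantified growth; inhibitors of toxicity appear as activators.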
* marks the source's active call; other numbers are inactive results; i = inactive; u = inconclusive; x = not tested or not shown; ! = a repeat was not active; [ ] = dose if it differs, or a comment. Calls follow the shape of the dose curve; as a rule, active = well fitted curve in the direction sought with a large enough effect; inconclusive = small, poorly fitted or top-dose-only effect, or another doubt; inactive = no such curve, though single readings can be large; an effect the other way counts as inactive or inconclusive. Potency is read from the fitted curve at half-maximal effect.

SMILES | FUS yeast rescue | TDP43 rescue | Abeta yeast res | aSyn rescue
CCOc1ccccc1CNC(=O)c1ccc(Sc2ccc(Cl)cc2)c(NC(C)=O)c1 | x | 12.6µM* | i | 4.1%
COc1ccc(-n2ccn(CC(=O)NCCc3ccccc3)c(=O)c2=O)cc1OC | i | 3.3% | i | x
CSc1nnc2c(n1)C[C@H](c1ccccc1)[C@@H](C)[C@@H](C(=O)N1CCCC1)C2 | i | x | x | x
Cc1[nH]c2ccccc2c1C(=O)C(C)Sc1nc2ccccc2c(=O)n1Cc1cccnc1 (stereo not drawn) | x | x | x | -1.4%
CC1(C)CC(=O)C(CC(=O)NC2CCCc3ccccc32)C(=O)C1 (stereo not drawn) | i | 25.1µM* | i | -0.3%
CN(C(=O)C1Cc2c(-c3ccccc3Oc3ccccc3)ccnc2O1)c1ccccc1 (stereo not drawn) | u | u | i | -0.3%
O=C(Nc1nnc(-c2ccc(Cl)cc2)o1)Nc1ccccc1Cl | i | 22.8% | i | 1.0%
CC(NC(=O)Cn1ncc2c3ccccc3n(Cc3ccc(F)cc3)c2c1=O)c1ccccc1 (stereo not drawn) | i | 0.0%[9.22 µM] | i | x
O=S(=O)(NCCc1csc2nc(-c3ccccc3)nn12)c1cc(F)ccc1F | i | 22.4µM* | u | x
COc1cc(NS(=O)(=O)c2cc3c(cc2C)N(C)CCO3)cc(OC)c1OC | i | 7.1% | i | x
O=C(Nc1cccc(C(F)(F)F)c1)C1Cc2c(-c3ccco3)ccnc2O1 (stereo not drawn) | i | 14.5% | i | 1.9%
Cc1cccc(Nc2nnc(SCC(=O)c3ccc(Br)s3)s2)c1C | i | 25.1µM* | u | 20.8%
Clc1cccc(CSc2ncn(-c3ccccc3)n2)c1 | i | 12.6µM* | i | 3.7%
Cc1ccc(-c2ccnc3nc(-n4cccc4)nn23)o1 | i | 35.5µM* | i | -3.3%
Cc1ccccc1CSc1nnc(-c2ccncc2)o1 | i | 14.1µM* | i | 7.1%
Cc1ccccc1S(=O)Cc1ccc(C(=O)N2CCN(c3cccc(C)c3C)CC2)o1 (stereo not drawn) | i | 35.5µM* | i | x
Nc1ccc(NC(=O)c2cccc(C(=O)Nc3ccc(N)cc3Cl)c2)c(Cl)c1 | 11.2µM*! | -16.0% | i | -1.0%
c1ccc(-c2cn(-c3ccccc3)c3ncnc(N4CCCCC4)c23)cc1 | i | 17.8µM* | i | -0.8%
COCCCN=C1NN=C(c2cc(C)n(Cc3ccccc3Cl)c2C)CS1 | u | -23.1% | i | -3.9%
CC1CC(C)CN(C(=O)c2ccc(-c3ccc([N+](=O)[O-])cc3)o2)C1 (stereo not drawn) | i | 14.1µM* | i | -14.8%
NC(=O)N/N=C/C=C/c1ccccc1 | i | 3.98µM* | i | -19.0%
Fc1ccccc1CSc1nnc(-c2ccccc2)o1 | i | 11.2µM* | i | 0.0%
COc1ccc(S(=O)(=O)NCCc2csc(-c3ccc(F)cc3)n2)cc1F | i | 17.8µM* | i | x
CC(=O)CSc1nnc2cc(C)c3ccccc3n12 | i | -0.9% | i | -4.2%
Nc1cc(C(=O)c2ccccc2)ccc1[N+](=O)[O-] | i | 8.91µM* | i | 0.2%
SMILES | FUS yeast rescue | TDP43 rescue | Abeta yeast res | aSyn rescue
COc1cccc2cc(C(=O)NCCc3c(C)[nH]c4ccc(Br)cc34)c(=O)oc12 | i | 5.0% | i | -0.2%
CCc1ccc2oc(-c3ccc(NC(C)=O)cc3)nc2c1 | i | 3.55µM* | i | -31.2%
CCN1C(C(=O)c2ccccc2)=C(OC(=O)c2ccccc2OC)c2ccccc2S1(=O)=O | i | 10.7% | i | x
COc1ccc(-c2nc3c(C)cc(Br)cn3c2Cc2cccc(Cl)c2)cc1OC | u | 31.6µM* | i | 5.2%
CCc1c(C)c2c(C)nn(-c3ccccc3)c2oc1=O | i | 25.1µM* | i | 6.6%
COc1ccc(Cl)cc1NC(=S)NCCc1ccc(S(N)(=O)=O)cc1 | i | -5.3%[9.22 µM] | i | -4.8%
COc1ccc(Cl)cc1NC(=O)CN(C)CC(=O)Nc1ccc(Br)cc1 | i | 22.4µM* | i | 4.8%
Cc1ccc(Cl)cc1-c1cc(C(=O)NCc2ccco2)[nH]n1 | i | 14.1µM* | i | 4.5%
OC(c1ccc(F)c(F)c1)c1nc(-c2ccccc2)cs1 (stereo not drawn) | i | 14.1µM* | i | 0.0%
O=c1oc2cc(Br)ccc2n1CSC1=NCCS1 | i | 12.6µM* | i | -7.8%
Cc1c(-c2ccccc2Br)nc2ccccc2c1C(=O)O | x | 5.4% | i | 3.4%
CN(C)C(=O)CC12CC3CC(C1)CC(CC(=O)N(C)C)(C3)C2 | i | 16.9% | i | 0.8%
Nc1cc([N+](=O)[O-])cc2oc(-c3ccccc3)cc12 | i | 35.5µM* | i | 11.3%
O=C1OCC(c2ccccc2)=C1c1ccccc1 | i | 17.8µM* | i | -1.6%
CCOc1ccc(/C=C/C2=Cc3c(sc(NC(=O)CSc4n[nH]c(N)n4)c3C#N)C(C)(C)C2)cc1 | 8.91µM* | -10.9% | i | 0.1%
N#C/C(=C\c1ccccc1)C(=O)NC1CC1 | i | u | u | 9.0%
O=C(Nc1nnc(-c2ccco2)o1)c1ccc(Cl)s1 | i | u | i | 6.7%
CC(C)(C)OC(=O)NCCc1nnc(SCc2ccc(Cl)cc2)o1 | u | 17.8µM* | i | 10.4%
OC[C@H]1O[C@H](n2cnc3c(N[C@H]4CCC[C@@H]4O)ncnc32)[C@H](O)[C@@H]1O | x | x | x | -9.2%
O=C1N[C@@H](Cc2ccccc2)COC(=O)[C@H](Cc2ccc(F)cc2)CC/C=C/C[C@H]1CC(=O)N(CCO)Cc1ccccc1 | 22.4µM* | 29.2% | i | -0.6%
COc1cc(C(=O)NCC(=O)OCC(=O)c2cccc3ccccc23)cc(OC)c1OC | 12.6µM* | 8.5% | i | -0.3%
O=C(NC(=S)NCc1ccccc1)c1cccnc1 | i | 3.2% | i | -1.4%
Cc1nc(-n2nc(C)c(Cc3ccccc3Cl)c2C)sc1C(=O)N1CCC(C)CC1 | i | 5.6% | i | x
C[C@H](O)[C@@H]1CN2CCc3c([nH]c4cccc(-c5ccc6c(c5)OCO6)c34)[C@@H]2C[C@@H]1N(C)C(=O)c1ccco1 | i | x | x | x
O=c1oc2ccc(Cl)cc2cc1-c1cn2c(n1)sc1ccccc12 | i | 3.9% | i | x
SMILES | FUS yeast rescue | TDP43 rescue | Abeta yeast res | aSyn rescue
CCc1cc2c(=O)[nH]c(-c3ccccn3)nc2s1 | x | u | u | 17.8µM*
CCC(=O)N1N=C(c2cccs2)CC1c1ccc(C)cc1 (stereo not drawn) | i | 20µM* | i | 15.7%
Cc1cccn2c(=O)c(C(=O)NCCc3ccccc3)c(O)nc12 | i | -26.1% | i | x
CCc1nnc2c3ccccc3nc(Nc3ccc(F)c(Cl)c3)n12 | i | 20.4% | i | x
COC(=O)[C@]12C[C@H](CC(=O)NCc3cccs3)C(=O)N(Cc3ccccc3)C1=C[C@H](COCc1ccccc1)O[C@@H]2C | i | x | x | x
Cc1cc(C(=O)CSc2nc3ccccc3o2)c(C)n1C1CC1 | i | 22.4µM* | i | 7.9%
O=C(NCc1cccnc1)/C(=C/c1ccccc1)NC(=O)c1ccccc1 | i | 13.0% | i | 0.2%
C/C(=N\NC(=S)NCc1ccccc1)c1ccccc1 | i | 0.0% | 3.55µM* | -5.4%
